The values that follow come from publication doi:10.1101/2024.03.05.583629.

Sequence of pT7_6His-AlfaTag-HOXD13 (P35453 263-343): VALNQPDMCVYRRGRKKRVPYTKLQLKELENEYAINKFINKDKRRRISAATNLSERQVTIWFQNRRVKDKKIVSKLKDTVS

This experiment has as its target pT7_6His-AlfaTag-HOXD13 (human, UniProt P35453 263-343). Briefly: PADIT-seq. Conditions: dsDNA, one strand shown.
“CTCGAGGATATCAAGATCTGGCCTCGGCACGATAAAAGGAACCTCTAGCTAGCCGACTCACTATAGGGATAATCGCCCTGAGCAAAGACC” gave a binding signal of 1.32 ± 0.0937 log2FC.

“CTCGAGGATATCAAGATCTGGCCTCGGCTTTTTATACGGAACCTCTAGCTAGCCGACTCACTATAGGGATAATCGCCCTGAGCAAAGACC” yielded a binding signal of 2.44 ± 0.0818 log2FC.

In the case of “CTCGAGGATATCAAGATCTGGCCTCGGCGCGTTAGCGGGAACCTCTAGCTAGCCGACTCACTATAGGGATAATCGCCCTGAGCAAAGACC”, the binding signal is -0.986 ± 0.133 log2FC.

The sequence “CTCGAGGATATCAAGATCTGGCCTCGGCTAACTAAAAGGAACCTCTAGCTAGCCGACTCACTATAGGGATAATCGCCCTGAGCAAAGACC” had a binding signal of -0.24 ± 0.119 log2FC.

On to “CTCGAGGATATCAAGATCTGGCCTCGGCATTTTAGTAGGAACCTCTAGCTAGCCGACTCACTATAGGGATAATCGCCCTGAGCAAAGACC”, for which the binding signal came to 1.68 ± 0.0834 log2FC.

With “CTCGAGGATATCAAGATCTGGCCTCGGCCAGTTAAAAGGAACCTCTAGCTAGCCGACTCACTATAGGGATAATCGCCCTGAGCAAAGACC”, the binding signal was found to be 2 ± 0.0881 log2FC.

Sequence “CTCGAGGATATCAAGATCTGGCCTCGGCAAACCACGCGGAACCTCTAGCTAGCCGACTCACTATAGGGATAATCGCCCTGAGCAAAGACC” showed a binding signal of -0.989 ± 0.132 log2FC.

Sequence “CTCGAGGATATCAAGATCTGGCCTCGGCTTTTTAGATGGAACCTCTAGCTAGCCGACTCACTATAGGGATAATCGCCCTGAGCAAAGACC” yielded a binding signal of 0.28 ± 0.11 log2FC.

Consider “CTCGAGGATATCAAGATCTGGCCTCGGCCTTTTATCCGGAACCTCTAGCTAGCCGACTCACTATAGGGATAATCGCCCTGAGCAAAGACC”, for which the binding signal was determined as 0.939 ± 0.078 log2FC.

The sequence “CTCGAGGATATCAAGATCTGGCCTCGGCATTTTAGAGGGAACCTCTAGCTAGCCGACTCACTATAGGGATAATCGCCCTGAGCAAAGACC” yielded a binding signal of 1.43 ± 0.0957 log2FC.

The sequence “CTCGAGGATATCAAGATCTGGCCTCGGCGCGCTCGCGGGAACCTCTAGCTAGCCGACTCACTATAGGGATAATCGCCCTGAGCAAAGACC” had a binding signal of -1.06 ± 0.163 log2FC.

On to “CTCGAGGATATCAAGATCTGGCCTCGGCATTTTAGCCGGAACCTCTAGCTAGCCGACTCACTATAGGGATAATCGCCCTGAGCAAAGACC”, for which the binding signal is -0.535 ± 0.111 log2FC.

For “CTCGAGGATATCAAGATCTGGCCTCGGCGTTTTACGCGGAACCTCTAGCTAGCCGACTCACTATAGGGATAATCGCCCTGAGCAAAGACC”, the binding signal was 2.22 ± 0.0821 log2FC.

As for “CTCGAGGATATCAAGATCTGGCCTCGGCTTACTAAAAGGAACCTCTAGCTAGCCGACTCACTATAGGGATAATCGCCCTGAGCAAAGACC”, the binding signal is 0.214 ± 0.111 log2FC.

“CTCGAGGATATCAAGATCTGGCCTCGGCGTTTTATACGGAACCTCTAGCTAGCCGACTCACTATAGGGATAATCGCCCTGAGCAAAGACC”: the binding signal was found to be 2.62 ± 0.0803 log2FC.

Turning to “CTCGAGGATATCAAGATCTGGCCTCGGCATTTTATCAGGAACCTCTAGCTAGCCGACTCACTATAGGGATAATCGCCCTGAGCAAAGACC”, the binding signal came out at 2.32 ± 0.0735 log2FC.

As for “CTCGAGGATATCAAGATCTGGCCTCGGCCACGTAAAAGGAACCTCTAGCTAGCCGACTCACTATAGGGATAATCGCCCTGAGCAAAGACC”, the binding signal turned out to be 1.76 ± 0.0916 log2FC.

“CTCGAGGATATCAAGATCTGGCCTCGGCATTTTACCCGGAACCTCTAGCTAGCCGACTCACTATAGGGATAATCGCCCTGAGCAAAGACC”: the binding signal is -0.0737 ± 0.0918 log2FC.

“CTCGAGGATATCAAGATCTGGCCTCGGCGACTTAAAAGGAACCTCTAGCTAGCCGACTCACTATAGGGATAATCGCCCTGAGCAAAGACC” had a binding signal of 0.297 ± 0.0744 log2FC.

Sequence “CTCGAGGATATCAAGATCTGGCCTCGGCCTTTTACTCGGAACCTCTAGCTAGCCGACTCACTATAGGGATAATCGCCCTGAGCAAAGACC” returned a binding signal of 0.504 ± 0.0906 log2FC.

Consider “CTCGAGGATATCAAGATCTGGCCTCGGCAAAATAAAAGGAACCTCTAGCTAGCCGACTCACTATAGGGATAATCGCCCTGAGCAAAGACC”, for which the binding signal stood at 1.46 ± 0.0905 log2FC.

“CTCGAGGATATCAAGATCTGGCCTCGGCGCGATGGCGGGAACCTCTAGCTAGCCGACTCACTATAGGGATAATCGCCCTGAGCAAAGACC”: the binding signal was -0.944 ± 0.133 log2FC.

Regarding “CTCGAGGATATCAAGATCTGGCCTCGGCGTTTTACAGGGAACCTCTAGCTAGCCGACTCACTATAGGGATAATCGCCCTGAGCAAAGACC”, the binding signal stood at 2.89 ± 0.0835 log2FC.

As to “CTCGAGGATATCAAGATCTGGCCTCGGCTATGTAAAAGGAACCTCTAGCTAGCCGACTCACTATAGGGATAATCGCCCTGAGCAAAGACC”, the binding signal is 1.05 ± 0.102 log2FC.

Sequence “CTCGAGGATATCAAGATCTGGCCTCGGCGGTCTAAAAGGAACCTCTAGCTAGCCGACTCACTATAGGGATAATCGCCCTGAGCAAAGACC” gave a binding signal of -0.664 ± 0.0879 log2FC.

On to “CTCGAGGATATCAAGATCTGGCCTCGGCTGATTAAAAGGAACCTCTAGCTAGCCGACTCACTATAGGGATAATCGCCCTGAGCAAAGACC”, for which the binding signal turned out to be 1.86 ± 0.0796 log2FC.

Consider “CTCGAGGATATCAAGATCTGGCCTCGGCCGTCTAAAAGGAACCTCTAGCTAGCCGACTCACTATAGGGATAATCGCCCTGAGCAAAGACC”, for which the binding signal was -0.577 ± 0.117 log2FC.

“CTCGAGGATATCAAGATCTGGCCTCGGCGTTTTAGAGGGAACCTCTAGCTAGCCGACTCACTATAGGGATAATCGCCCTGAGCAAAGACC” returned a binding signal of 1.24 ± 0.114 log2FC.

Turning to “CTCGAGGATATCAAGATCTGGCCTCGGCGCGCGAGCGGGAACCTCTAGCTAGCCGACTCACTATAGGGATAATCGCCCTGAGCAAAGACC”, the binding signal was -0.654 ± 0.136 log2FC.

For the sequence “CTCGAGGATATCAAGATCTGGCCTCGGCGTTTTACACGGAACCTCTAGCTAGCCGACTCACTATAGGGATAATCGCCCTGAGCAAAGACC”, the binding signal is 2.15 ± 0.0769 log2FC.

“CTCGAGGATATCAAGATCTGGCCTCGGCAGCCTAAAAGGAACCTCTAGCTAGCCGACTCACTATAGGGATAATCGCCCTGAGCAAAGACC” gave a binding signal of -0.607 ± 0.118 log2FC.

On to “CTCGAGGATATCAAGATCTGGCCTCGGCATCGTAAAAGGAACCTCTAGCTAGCCGACTCACTATAGGGATAATCGCCCTGAGCAAAGACC”, for which the binding signal turned out to be 2.79 ± 0.0886 log2FC.

“CTCGAGGATATCAAGATCTGGCCTCGGCTACTTAAAAGGAACCTCTAGCTAGCCGACTCACTATAGGGATAATCGCCCTGAGCAAAGACC” came in with a binding signal of 0.982 ± 0.0923 log2FC.

The sequence “CTCGAGGATATCAAGATCTGGCCTCGGCTCACCACGCGGAACCTCTAGCTAGCCGACTCACTATAGGGATAATCGCCCTGAGCAAAGACC” registered a binding signal of -1.05 ± 0.123 log2FC.

With “CTCGAGGATATCAAGATCTGGCCTCGGCATGTTAAAAGGAACCTCTAGCTAGCCGACTCACTATAGGGATAATCGCCCTGAGCAAAGACC”, the binding signal came out at 1.48 ± 0.0814 log2FC.

For “CTCGAGGATATCAAGATCTGGCCTCGGCTTTTTACGCGGAACCTCTAGCTAGCCGACTCACTATAGGGATAATCGCCCTGAGCAAAGACC”, the binding signal stood at 2.08 ± 0.0867 log2FC.

In turn, “CTCGAGGATATCAAGATCTGGCCTCGGCGACGTAAAAGGAACCTCTAGCTAGCCGACTCACTATAGGGATAATCGCCCTGAGCAAAGACC” returned a binding signal of 0.404 ± 0.076 log2FC.

“CTCGAGGATATCAAGATCTGGCCTCGGCCGCCCAGCAGGAACCTCTAGCTAGCCGACTCACTATAGGGATAATCGCCCTGAGCAAAGACC” returned a binding signal of -0.927 ± 0.127 log2FC.
